Outcome and AC50 data for 4 compounds are collected here from PubChem BioAssay (EPA / NIEHS).

Inconclusive results are not listed. Calls of active or inactive are those of the source. The calls were made as follows, unless noted: active = hit-call score of the fitted dose curve at least 0.9, where 1 is the maximum; inactive = score below 0.9.

In test [1] the target is Paired box protein Pax-6 (Homo sapiens) (UniProt P26367). As to the kind of experiment: ATG_Pax6_CIS: Attagene CIS-FACTORIAL HepG2 Assay for human Paired Box 6 (PAX6) (AID 2282956). The settings on record: HepG2 CIS-FACTORIAL PAX6 reporter transcription, RNA readout; actives raise or lower the signal. Summed up:
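HepG2 cells transiently transfected with cis-promoter-driven multiplexed reporter units sensing endogenous transcription factor activity; 24 h chemical exposure. Reporter mRNA quantified by RT-PCR, 6-FAM labelling, HpaI digestion and capillary electrophoresis; bidirectional fit versus DMSO baseline.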

Test [2] is described as follows: ATG_PXRE_CIS: Attagene CIS-FACTORIAL HepG2 Assay for human Pregnane X Receptor Element (PXRE) (AID 2282957). The settings on record: HepG2 Attagene CIS-FACTORIAL PXRE reporter, mRNA; actives raise or lower the signal. In a few lines:
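Transfect HepG2 with MRTUs (cis promoter elements); dose chemical, incubate 24 h; isolate RNA, RT with oligo(dT), PCR, 6-FAM label, HpaI cut, CE. Gain/loss fit vs DMSO.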

Test [3] in a line: ATG_PPRE_CIS: Attagene CIS-FACTORIAL HepG2 Assay for human Peroxisome Proliferator-activated Response Element (PPRE) (AID 2282958). The settings on record: HepG2 PPRE cis-element reporter, Attagene transcription factor profiling; actives raise or lower the signal. In a few lines:
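In this cell-based multiplex, a PPRE cis element drives a reporter sequence in transiently transfected HepG2 cells. Following 24 h treatment, labeled cDNA amplicons are sized and quantified by capillary electrophoresis, with DMSO defining baseline.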

A short description of test [4]: ATG_RORE_CIS: Attagene CIS-FACTORIAL HepG2 Assay for human RAR-related Orphan Receptor Element (RORE) (AID 2282959). The settings on record: HepG2 Attagene cis-factorial RORE reporter, mRNA; actives raise or lower the signal. Summed up: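 Endogenous factor activity at a cis response element is read as reporter transcript levels in HepG2 cells, 24 h post-dose. Transcripts are quantified by RT-PCR with capillary electrophoresis, and data fitted in both directions against DMSO.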

The nature of test [5]: ATG_Sox_CIS: Attagene CIS-FACTORIAL HepG2 Assay for human SRY-box transcription factor (SOX) (AID 2282960). The settings on record: HepG2 Attagene cis-factorial SOX reporter, mRNA; actives raise or lower the signal. Summed up: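 Measures mRNA induction of a SOX1-associated reporter in HepG2 after 24 h dosing. Fluorescently labelled RT-PCR fragments are separated by capillary electrophoresis, and gain or loss relative to DMSO control is fitted.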

Test [6] deals with Transcription factor Sp1 (Homo sapiens) (UniProt P08047). As to the kind of experiment: ATG_Sp1_CIS: Attagene CIS-FACTORIAL HepG2 Assay for human Specificity Protein 1 (Sp1) (AID 2282961). The settings on record: HepG2 Sp1 cis-reporter transcription, actives raise or lower the signal. Summed up: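 Cells: HepG2, transiently transfected with cis-regulated multiplexed reporters. Exposure: 24 h. Detection: reporter transcripts amplified, fluorescently labeled, restriction-digested and sized by capillary electrophoresis. Analysis: bidirectional fit relative to DMSO.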
Transcription factor Sp1 (Homo sapiens), sequence (P08047 whole entry, looked up): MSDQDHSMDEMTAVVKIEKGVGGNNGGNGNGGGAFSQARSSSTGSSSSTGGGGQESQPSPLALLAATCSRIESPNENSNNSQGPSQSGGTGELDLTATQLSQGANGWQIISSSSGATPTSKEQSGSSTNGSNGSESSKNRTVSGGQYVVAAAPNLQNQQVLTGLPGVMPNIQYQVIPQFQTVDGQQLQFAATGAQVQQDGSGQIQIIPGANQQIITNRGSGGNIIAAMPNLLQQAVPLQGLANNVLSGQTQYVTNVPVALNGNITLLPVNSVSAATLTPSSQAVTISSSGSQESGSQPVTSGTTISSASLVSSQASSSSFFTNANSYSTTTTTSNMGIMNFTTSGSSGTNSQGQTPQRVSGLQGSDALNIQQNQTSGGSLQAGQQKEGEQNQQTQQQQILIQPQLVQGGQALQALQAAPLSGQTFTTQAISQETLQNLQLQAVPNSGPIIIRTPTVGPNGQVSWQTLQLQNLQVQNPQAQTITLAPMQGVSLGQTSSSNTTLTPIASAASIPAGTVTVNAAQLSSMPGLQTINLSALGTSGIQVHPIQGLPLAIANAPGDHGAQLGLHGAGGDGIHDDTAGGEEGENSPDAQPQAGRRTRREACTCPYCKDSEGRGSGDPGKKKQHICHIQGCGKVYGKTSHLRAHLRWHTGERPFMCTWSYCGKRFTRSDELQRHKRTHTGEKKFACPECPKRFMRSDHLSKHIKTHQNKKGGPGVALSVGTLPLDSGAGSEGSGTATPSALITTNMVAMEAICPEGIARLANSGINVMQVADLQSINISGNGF

A short description of test [7]: ATG_SREBP_CIS: Attagene CIS-FACTORIAL HepG2 Assay for human Sterol Regulatory Element Binding (SREBP) (AID 2282962). The settings on record: HepG2 Attagene cis-factorial SREBP reporter, mRNA; actives raise or lower the signal. In a few lines: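 HepG2 cells transiently transfected with multiplexed cis-promoter reporter units sensing endogenous transcription factors; reporter mRNA measured 24 h after dosing by RT-PCR, 6-FAM labeling, HpaI digestion and capillary electrophoresis. Bidirectional fit versus DMSO.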

For test [8], the target named is Signal transducer and activator of transcription 3 (Homo sapiens) (UniProt P40763). The experiment in a line: ATG_STAT3_CIS: Attagene CIS-FACTORIAL HepG2 Assay for human Signal Transducer and Activator of Transcription 3 (STAT3) (AID 2282963). To be noted: HepG2, Attagene cis-factorial STAT3 reporter transcription; actives raise or lower the signal. Summed up: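 After a 24 h compound incubation, total RNA from MRTU-transfected HepG2 cells was converted to cDNA and reporter sequences PCR-amplified, labelled and profiled by capillary electrophoresis. Gain and loss of signal were referenced to DMSO.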
Signal transducer and activator of transcription 3 (Homo sapiens), sequence (P40763 whole entry, looked up): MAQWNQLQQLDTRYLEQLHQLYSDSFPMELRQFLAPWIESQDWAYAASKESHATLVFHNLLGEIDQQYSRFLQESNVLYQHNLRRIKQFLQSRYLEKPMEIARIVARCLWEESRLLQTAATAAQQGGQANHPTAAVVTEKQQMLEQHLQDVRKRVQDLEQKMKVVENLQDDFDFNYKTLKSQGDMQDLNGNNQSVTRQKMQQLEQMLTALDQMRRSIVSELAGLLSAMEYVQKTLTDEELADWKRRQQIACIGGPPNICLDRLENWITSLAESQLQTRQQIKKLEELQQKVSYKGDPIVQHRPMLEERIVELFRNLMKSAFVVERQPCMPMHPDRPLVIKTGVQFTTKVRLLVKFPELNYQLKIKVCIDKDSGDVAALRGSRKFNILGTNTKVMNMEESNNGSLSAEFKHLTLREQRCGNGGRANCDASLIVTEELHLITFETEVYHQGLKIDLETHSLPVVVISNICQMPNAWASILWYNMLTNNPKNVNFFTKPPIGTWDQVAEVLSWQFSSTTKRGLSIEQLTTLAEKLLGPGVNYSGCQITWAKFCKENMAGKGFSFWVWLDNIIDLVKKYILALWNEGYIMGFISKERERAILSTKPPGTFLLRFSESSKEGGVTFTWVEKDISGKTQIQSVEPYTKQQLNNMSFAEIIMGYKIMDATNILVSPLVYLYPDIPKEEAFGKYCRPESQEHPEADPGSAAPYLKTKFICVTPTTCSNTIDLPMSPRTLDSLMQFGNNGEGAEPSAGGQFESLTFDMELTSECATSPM

The nature of test [9]: ATG_TA_CIS: Attagene CIS-FACTORIAL HepG2 Assay for human TA Basal Promoter (AID 2282964). To be noted: HepG2 Attagene CIS-factorial TA basal promoter reporter; actives raise or lower the signal. In a few lines: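 Steps: transfect HepG2 with MRTUs; dose 24 h; isolate RNA, DNase-treat, reverse-transcribe; PCR and FAM-label reporter cDNA; digest with HpaI 2h at 37 C; run capillary electrophoresis. Activity fitted both directions against DMSO.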

Test [10] can be described thus: ATG_TCF_b_cat_CIS: Attagene CIS-FACTORIAL HepG2 Assay for human T-Cell-Factor with beta-catenin (TCF/b-cat) (AID 2282965). The settings on record: HepG2 TCF/beta-catenin cis-reporter transcription, actives raise or lower the signal. In a few lines: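 Measured: reporter mRNA in HepG2 transiently transfected with cis-promoter reporter units, 24 h after chemical addition. Fitting was bidirectional, DMSO as negative control.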

A short description of test [11]: ATG_TAL_CIS: Attagene CIS-FACTORIAL HepG2 Assay for human TAL Basal Promoter (AID 2282966).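 Also: background control endpoint measuring basal TAL promoter reporter mRNA not a specific factor.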 The settings on record: HepG2 Attagene cis-factorial TAL promoter reporter; actives raise or lower the signal. In a few lines: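 Fluorescence of labelled reporter cDNA fragments, resolved by capillary electrophoresis, gave the readout. Human HepG2 liver cells carried transiently transfected cis-element reporter units and were treated for 24 hours; activity was fitted bidirectionally against DMSO.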

Test [12] can be described thus: ATG_TGFb_CIS: Attagene CIS-FACTORIAL HepG2 Assay for human Transforming Growth Factor (TGF) (AID 2282967). To be noted: HepG2 Attagene CIS TGFb reporter, mRNA transcription; actives raise or lower the signal. Summed up: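 Cells were dosed for 24 hours, after which total RNA was reverse-transcribed and reporter sequences amplified, labeled and sized by capillary electrophoresis. Activity was fitted in both directions against DMSO.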

Test [13] is described as follows: ATG_VDRE_CIS: Attagene CIS-FACTORIAL HepG2 Assay for human Vitamin D Receptor Element (VDRE) (AID 2282968). To be noted: HepG2 VDRE cis-reporter transcription, actives raise or lower the signal. Summed up: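 In transiently transfected HepG2 liver cells, gain or loss of reporter mRNA after 24 h exposure is scored relative to DMSO, using fluorescence detection by capillary electrophoresis of RT-PCR products.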

The target of test [14] is Nuclear receptor subfamily 1 group I member 3 (Homo sapiens) (UniProt Q14994). The experiment in a line: ATG_CAR_TRANS: Attagene TRANS-FACTORIAL HepG2 Assay for human Constitutive Androstane Receptor (CAR) (AID 2282969; active = hit-call score of the fitted dose curve at least 0.9, where 1 is the maximum;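 also: activators raise reporter mRNA above DMSO so AC50 marks induction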). The settings on record: HepG2 Attagene TRANS-FACTORIAL CAR reporter. Summed up:
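Readout is reporter mRNA induction, quantified by fluorescent primer extension and capillary electrophoresis after RT-PCR. Cells were HepG2 transiently carrying chimeric NR-Gal4 constructs with GAL4-UAS reporters, treated for 24 h; activity scored upward from DMSO.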

Test [15] concerns the target Glucocorticoid receptor (Homo sapiens) (UniProt P04150). The experiment in a line: ATG_GR_TRANS: Attagene TRANS-FACTORIAL HepG2 Assay for human Glucocorticoid Receptor (GR) (AID 2282978; active = hit-call score of the fitted dose curve at least 0.9, where 1 is the maximum;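 also: activators score as hits since higher reporter transcript over DMSO is fitted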). The settings on record: HepG2 Attagene TRANS GR reporter, mRNA transcription. Summed up: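 Reporter transcript levels, detected by fluorescence after RT-PCR and capillary electrophoresis, served as the endpoint. HepG2 cells bearing transfected GAL4-UAS reporters responsive to NR-GAL4 chimeras were incubated with compound 24 h; DMSO defined baseline.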

In test [16] the target is Estrogen-related receptor gamma (Homo sapiens) (UniProt P62508). As to the kind of experiment: ATG_ERRg_TRANS: Attagene TRANS-FACTORIAL HepG2 Assay for human Estrogen-Related Receptor gamma (ERRg) (AID 2282977; active = hit-call score of the fitted dose curve at least 0.9, where 1 is the maximum;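 also: hits increase reporter signal over DMSO so potencies reflect activators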). The settings on record: HepG2 Attagene TRANS reporter, ERRg transactivation. Summed up: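 HepG2 cells transiently transfected with multiplexed GAL4-UAS reporter units and chimeric NR-Gal4 constructs were exposed to test chemicals for 24 h. Reporter mRNA was measured by RT-PCR, 6-FAM primer extension, HpaI digestion and capillary electrophoresis; gain-of-signal versus DMSO.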
Estrogen-related receptor gamma (Homo sapiens), sequence (P62508 whole entry, looked up, the tested form may be a part): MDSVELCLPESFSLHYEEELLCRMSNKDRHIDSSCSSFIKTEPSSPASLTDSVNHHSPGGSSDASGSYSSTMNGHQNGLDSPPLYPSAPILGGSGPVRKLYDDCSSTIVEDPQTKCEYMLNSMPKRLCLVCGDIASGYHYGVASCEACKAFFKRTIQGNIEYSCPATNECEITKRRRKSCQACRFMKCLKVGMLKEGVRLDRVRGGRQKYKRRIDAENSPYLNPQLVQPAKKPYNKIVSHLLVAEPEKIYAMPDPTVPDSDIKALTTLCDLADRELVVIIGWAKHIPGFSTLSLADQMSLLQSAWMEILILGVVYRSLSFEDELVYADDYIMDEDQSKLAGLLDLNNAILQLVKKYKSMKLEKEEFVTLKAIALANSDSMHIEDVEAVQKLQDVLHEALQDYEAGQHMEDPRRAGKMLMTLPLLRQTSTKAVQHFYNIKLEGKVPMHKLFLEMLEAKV

The target in test [17] is Steroid hormone receptor ERR1 (Homo sapiens) (UniProt P11474). The experiment in a line: ATG_ERRa_TRANS: Attagene TRANS-FACTORIAL HepG2 Assay for human Estrogen-Related Receptor alpha (ERRa) (AID 2282971; active = hit-call score of the fitted dose curve at least 0.9, where 1 is the maximum). To be noted: HepG2 Attagene TRANS reporter, ERRa transactivation. Summed up:
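Reporter transcript induction was quantified by RT-PCR and capillary electrophoresis of FAM-labelled, HpaI-cut products after 24 h treatment of HepG2 cells carrying transiently transfected GAL4-UAS reporter units and an exogenous ERRa-Gal4 fusion; activity scored as increase over DMSO.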

The target of test [18] is X-box-binding protein 1 (Homo sapiens) (UniProt P17861). The experiment in a line: ATG_Xbp1_CIS: Attagene CIS-FACTORIAL HepG2 Assay for human X-box Binding Protein 1 (XBP1) (AID 2282972). To be noted: HepG2 XBP1 cis-element reporter, Attagene multiplex; actives raise or lower the signal. In a few lines: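 HepG2 cells transiently transfected with multiple cis-element reporter units report endogenous TF activity; 24 h exposure, then reporter mRNA measured by RT-PCR, 6-FAM labelling, HpaI digestion and capillary electrophoresis. Bidirectional fitting versus DMSO.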
X-box-binding protein 1 (Homo sapiens), sequence (P17861 whole entry, looked up): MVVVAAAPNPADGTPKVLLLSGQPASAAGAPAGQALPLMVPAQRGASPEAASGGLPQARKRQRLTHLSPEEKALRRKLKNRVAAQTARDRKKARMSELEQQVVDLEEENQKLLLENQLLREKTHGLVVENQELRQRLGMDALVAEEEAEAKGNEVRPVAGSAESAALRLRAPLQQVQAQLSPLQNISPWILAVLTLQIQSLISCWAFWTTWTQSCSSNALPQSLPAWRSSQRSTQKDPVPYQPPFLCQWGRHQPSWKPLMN

The nature of test [19]: ATG_M_19_TRANS: Attagene TRANS-FACTORIAL HepG2 Assay for M19 Transcription Factor (Internal Marker) (AID 2282974; active = hit-call score of the fitted dose curve at least 0.9, where 1 is the maximum). The settings on record: HepG2 Attagene TRANS-FACTORIAL M19 internal marker reporter. In a few lines: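 Reporter mRNA induction was measured in transfected HepG2 cells 24 h after dosing. Endpoint fitted upward relative to DMSO and serves as a background control within the multiplexed TRANS panel.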

Test [20] in a line: ATG_GAL4_TRANS: Attagene TRANS-FACTORIAL HepG2 Assay for GAL4 (Internal Marker) (AID 2282976; active = hit-call score of the fitted dose curve at least 0.9, where 1 is the maximum). The settings on record: HepG2 Attagene TRANS GAL4 internal marker reporter. Summed up:
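First, HepG2 cells were transfected with reporter units under GAL4-UAS control. Next, they were treated with chemical for 24 h. Finally, RNA was reverse-transcribed, PCR-amplified, FAM-labelled and resolved by capillary electrophoresis, with induction scored against DMSO.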

Nuclear receptor subfamily 1 group I member 3 (Homo sapiens), sequence (Q14994 whole entry, looked up, the tested form may be a part): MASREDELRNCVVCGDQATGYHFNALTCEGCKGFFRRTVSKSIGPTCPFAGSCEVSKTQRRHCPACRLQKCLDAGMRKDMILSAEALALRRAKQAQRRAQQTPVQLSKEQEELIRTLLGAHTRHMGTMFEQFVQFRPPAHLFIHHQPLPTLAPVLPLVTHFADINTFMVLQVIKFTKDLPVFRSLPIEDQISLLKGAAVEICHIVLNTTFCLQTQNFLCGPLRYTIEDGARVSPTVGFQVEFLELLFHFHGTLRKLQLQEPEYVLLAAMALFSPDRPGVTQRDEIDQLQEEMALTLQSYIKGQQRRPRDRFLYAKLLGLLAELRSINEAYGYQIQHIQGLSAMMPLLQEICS
Paired box protein Pax-6 (Homo sapiens), sequence (P26367 whole entry, looked up): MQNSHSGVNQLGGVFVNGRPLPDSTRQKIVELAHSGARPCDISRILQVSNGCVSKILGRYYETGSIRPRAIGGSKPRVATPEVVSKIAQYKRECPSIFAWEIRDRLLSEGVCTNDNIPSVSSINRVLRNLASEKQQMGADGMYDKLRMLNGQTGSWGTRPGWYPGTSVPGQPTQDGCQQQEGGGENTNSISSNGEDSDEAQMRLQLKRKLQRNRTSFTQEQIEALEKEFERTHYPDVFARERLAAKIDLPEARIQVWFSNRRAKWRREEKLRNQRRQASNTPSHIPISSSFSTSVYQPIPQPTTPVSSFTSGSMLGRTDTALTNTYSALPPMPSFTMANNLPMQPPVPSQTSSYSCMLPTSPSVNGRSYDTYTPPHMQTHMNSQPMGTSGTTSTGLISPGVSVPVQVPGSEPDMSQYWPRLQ
Glucocorticoid receptor (Homo sapiens), sequence (P04150 whole entry, looked up, the tested form may be a part): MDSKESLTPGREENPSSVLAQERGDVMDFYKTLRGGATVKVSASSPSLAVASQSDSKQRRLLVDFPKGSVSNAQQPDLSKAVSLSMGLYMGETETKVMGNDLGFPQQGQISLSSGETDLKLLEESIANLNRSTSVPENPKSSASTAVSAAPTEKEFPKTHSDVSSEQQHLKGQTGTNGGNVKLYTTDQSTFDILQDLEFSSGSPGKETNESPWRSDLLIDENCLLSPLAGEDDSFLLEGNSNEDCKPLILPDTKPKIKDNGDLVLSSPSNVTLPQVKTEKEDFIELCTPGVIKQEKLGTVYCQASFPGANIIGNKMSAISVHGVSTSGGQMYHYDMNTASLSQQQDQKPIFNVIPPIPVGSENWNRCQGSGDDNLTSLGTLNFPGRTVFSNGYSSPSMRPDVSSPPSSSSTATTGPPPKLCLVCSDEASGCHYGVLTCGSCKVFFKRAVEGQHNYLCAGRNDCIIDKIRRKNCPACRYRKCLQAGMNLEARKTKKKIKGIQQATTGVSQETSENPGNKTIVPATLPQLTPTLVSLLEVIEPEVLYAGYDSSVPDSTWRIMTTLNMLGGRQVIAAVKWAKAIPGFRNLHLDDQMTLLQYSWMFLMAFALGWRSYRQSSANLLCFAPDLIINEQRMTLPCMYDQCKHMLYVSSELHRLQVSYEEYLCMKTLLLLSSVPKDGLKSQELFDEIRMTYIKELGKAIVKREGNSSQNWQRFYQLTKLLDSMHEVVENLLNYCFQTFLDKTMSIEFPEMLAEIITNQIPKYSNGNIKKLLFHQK
Steroid hormone receptor ERR1 (Homo sapiens), sequence (P11474 whole entry, looked up, the tested form may be a part): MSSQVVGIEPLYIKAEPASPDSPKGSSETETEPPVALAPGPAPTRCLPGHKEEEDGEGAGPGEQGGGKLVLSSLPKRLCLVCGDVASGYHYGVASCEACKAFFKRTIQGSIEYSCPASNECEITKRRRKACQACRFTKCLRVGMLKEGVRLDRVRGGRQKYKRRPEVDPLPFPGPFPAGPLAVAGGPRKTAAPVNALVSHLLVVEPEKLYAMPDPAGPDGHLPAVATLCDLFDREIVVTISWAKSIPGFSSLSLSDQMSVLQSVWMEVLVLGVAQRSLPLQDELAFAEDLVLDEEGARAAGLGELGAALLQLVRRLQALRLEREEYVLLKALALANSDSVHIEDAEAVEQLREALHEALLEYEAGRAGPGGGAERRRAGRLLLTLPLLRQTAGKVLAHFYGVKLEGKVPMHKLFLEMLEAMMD

In the case of `Cc1ccc(O)cc1`, the compound was classed as inactive in [1], in [2], in test [3], in test [4], in test [5] and in test [6]. For the same compound, the result in test [7], in test [8], in [9], in test [10], in [11] and in test [12] was inactive. Moreover, the call in [13], in [14] and in test [15] was inactive.
For `CCc1cc(SCc2sc(-c3ccc(C(F)(F)F)cc3)nc2CN2CCN(c3ccc(OC)cc3)CC2)ccc1OCC(=O)O`, the AC50 (as a rule, the midpoint of the concentration-response curve, whichever way the signal moves) in test [1] was 17.5 µM (active); in test [3], 0.0329 µM (active); in test [4], 11 µM (active); in test [7] it was 0.225 µM (active); in test [9] it was 14.8 µM (active); in [10], 7.72 µM (active). In addition, in [13], the AC50 is 16.5 µM (active). In addition, the outcome in test [2], in [5], in test [6], in test [8], in [11] and in [12] was inactive. The result in test [14] and in test [16] was inactive.
Regarding `COC(=O)c1c(Cl)c(Cl)c(C(=O)OC)c(Cl)c1Cl`, the call in test [1], in [3], in test [4], in test [5], in test [6] and in [7] was inactive. The outcome in [8], in test [9], in [10], in [11], in test [12] and in test [13] was inactive. Moreover, the compound was classed as inactive in test [17], in test [18], in [19], in test [20] and in [16]. Also, the AC50 in test [2] is 25.8 µM (active).
Turning to `COc1cccc(-c2ccc(/C=C\CN3CCCCCC3)cc2Cl)c1`, the outcome in test [1], in [3], in [4], in test [5], in [6] and in [8] was inactive. Moreover, the result in test [9], in test [10], in [11], in [12], in [14] and in test [19] was inactive. Moreover, the outcome in [16] and in test [15] was inactive. Also, the AC50 in test [2] was 3.67 µM (active); in test [7], 20.5 µM (active); in test [13], 6.94 µM (active).
